Data reported in PubChem BioAssay AID1159580 (chemical genetic matrix, 2015).
Among all 5,500 compounds or so, about 2,000 (36%) were called active. Inconclusive results (about 18%) are left out. No stated cut-off is given here; in the data, active means normalized growth mostly below about 0.91 (no sharp cut-off); inconclusive means no clear call, values can overlap the other calls; inactive means mostly above about 0.92. The list shows a part of the results.

Assay: chemical genetic growth profiling, strain panel (AID 1159580);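 further: tested at 20 µM; growth read once vehicle control cultures reached saturation at 30 °C; 1 = growth at the plate median or of vehicle wells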
Details: growth OD

Measured: normalized growth

O[N+]1=CC=CCC1=S.On1ccccc1=S.[Zn]
active: S. cerevisiae deletion strains, locus YJR043C, strain POL32, stronger effect = lower value 0.0664 | S. cerevisiae deletion strains, locus YJR066W, strain TOR1, stronger effect = lower value 0.00186 | S. cerevisiae deletion strains, locus YJR075W, strain HOC1, stronger effect = lower value 0.0642 | S. cerevisiae deletion strains, locus YKL009W, strain mrt4, stronger effect = lower value 0.071 | S. cerevisiae deletion strains, locus YKL068W, stronger effect = lower value 0.0609 | S. cerevisiae deletion strains, locus YKL085W, strain MDH1 (second series), stronger effect = lower value 0.0543 | S. cerevisiae deletion strains, locus YKL085W, strain MDH1, stronger effect = lower value 0.0543 | S. cerevisiae deletion strains, locus YKL160W, strain elf1, stronger effect = lower value 0.07 | S. cerevisiae deletion strains, locus YKR001C, strain vps1, stronger effect = lower value 0.063 | S. cerevisiae deletion strains, locus YKR026C, strain gcn3, stronger effect = lower value 0.0676 | S. cerevisiae deletion strains, locus YKR091W, strain srl3, stronger effect = lower value 0.0611 | S. cerevisiae deletion strains, locus YLL001W, strain dnm1, stronger effect = lower value 0.059 | S. cerevisiae deletion strains, locus YLL026W, stronger effect = lower value 0.0586 | S. cerevisiae deletion strains, locus YLL041C, strain sdh2, stronger effect = lower value 0.0589 | S. cerevisiae deletion strains, locus YLR027C, strain aat2, stronger effect = lower value 0.0567 | S. cerevisiae deletion strains, locus YLR039C, strain RIC1, stronger effect = lower value 0.101 | S. cerevisiae deletion strains, locus YLR058C, strain SHM2, stronger effect = lower value 0.0528 | S. cerevisiae deletion strains, locus YLR102C, strain apc9, stronger effect = lower value 0.0619 | S. cerevisiae deletion strains, locus YLR113W, strain HOG1, stronger effect = lower value 0.14 | S. cerevisiae deletion strains, locus YLR221C, strain rsa3, stronger effect = lower value 0.0633 | S. cerevisiae deletion strains, locus YLR258W, strain gsy2, stronger effect = lower value 0.0677 | S. cerevisiae deletion strains, locus YLR262C, strain YPT6 (second series), stronger effect = lower value 0.0872 | S. cerevisiae deletion strains, locus YLR262C, strain YPT6, stronger effect = lower value 0.116 | S. cerevisiae deletion strains, locus YLR268W, strain sec22, stronger effect = lower value 0.0675 | S. cerevisiae deletion strains, locus YLR320W, strain mms22, stronger effect = lower value 0.0954 | S. cerevisiae deletion strains, locus YLR330W, strain CHS5, stronger effect = lower value 0.0529 | S. cerevisiae deletion strains, locus YLR342W, strain FKS1 (second series), stronger effect = lower value 0.0696 | S. cerevisiae deletion strains, locus YLR342W, strain FKS1, stronger effect = lower value 0.0672 | S. cerevisiae deletion strains, locus YLR357W, strain rsc2, stronger effect = lower value 0.128 | S. cerevisiae deletion strains, locus YLR370C, strain arc18, stronger effect = lower value 0.0633 | S. cerevisiae deletion strains, locus YLR371W, strain rom2, stronger effect = lower value 0.0617 | S. cerevisiae deletion strains, locus YLR384C, strain iki3, stronger effect = lower value 0.0637 | S. cerevisiae deletion strains, locus YLR418C, strain cdc73, stronger effect = lower value 0.0957 | S. cerevisiae deletion strains, locus YML016C, strain PPZ1, stronger effect = lower value 0.0508 | S. cerevisiae deletion strains, locus YML032C, strain rad52, stronger effect = lower value 0.0712 | S. cerevisiae deletion strains, locus YML120C, strain ndi1, stronger effect = lower value 0.0615 | S. cerevisiae deletion strains, locus YML124C, strain tub3, stronger effect = lower value 0.061 | S. cerevisiae deletion strains, locus YMR058W, strain fet3, stronger effect = lower value 0.0596 | S. cerevisiae deletion strains, locus YMR078C, strain ctf18, stronger effect = lower value 0.0748 | S. cerevisiae deletion strains, locus YMR125W, strain sto1, stronger effect = lower value 0.0764 | S. cerevisiae deletion strains, locus YMR129W, stronger effect = lower value 0.059 | S. cerevisiae deletion strains, locus YMR205C, strain PFK2, stronger effect = lower value 0.0932 | S. cerevisiae deletion strains, locus YMR223W, strain ubp8, stronger effect = lower value 0.0633 | S. cerevisiae deletion strains, locus YMR231W, strain pep5, stronger effect = lower value 0.0701 | S. cerevisiae deletion strains, locus YMR263W, strain SAP30, stronger effect = lower value 0.0599 | S. cerevisiae deletion strains, locus YMR307W, strain GAS1, stronger effect = lower value 0.132 | S. cerevisiae deletion strains, locus YNL067W, strain RPL9B, stronger effect = lower value 0.0487 | S. cerevisiae deletion strains, locus YNL071W, strain lat1, stronger effect = lower value 0.0631 | S. cerevisiae deletion strains, locus YNL128W, strain TEP1, stronger effect = lower value 0.0641 | S. cerevisiae deletion strains, locus YNL183C, strain NPR1, stronger effect = lower value 0.00323 | S. cerevisiae deletion strains, locus YNL209W, strain ssb2, stronger effect = lower value 0.0623 | S. cerevisiae deletion strains, locus YNL233W, strain BNI4, stronger effect = lower value 0.0571 | S. cerevisiae deletion strains, locus YNL248C, strain rpa49, stronger effect = lower value 0.0755 | S. cerevisiae deletion strains, locus YNL250W, strain rad50, stronger effect = lower value 0.0654 | S. cerevisiae deletion strains, locus YNL271C, strain bni1, stronger effect = lower value 0.074 | S. cerevisiae deletion strains, locus YNL298W, strain CLA4, stronger effect = lower value 0.0625 | S. cerevisiae deletion strains, locus YNL307C, strain MCK1, stronger effect = lower value 0.0674 | S. cerevisiae deletion strains, locus YNL322C, strain KRE1 (second series), stronger effect = lower value 0.0696 | S. cerevisiae deletion strains, locus YNR049C, strain mso1, stronger effect = lower value 0.0598 | S. cerevisiae deletion strains, locus YNR052C, strain pop2, stronger effect = lower value 0.0619 | S. cerevisiae deletion strains, locus YOL147C, strain pex11, stronger effect = lower value 0.0583 | S. cerevisiae deletion strains, locus YOR001W, strain rrp6, stronger effect = lower value 0.0748 | S. cerevisiae deletion strains, locus YOR061W, strain CKA2, stronger effect = lower value 0.049 | S. cerevisiae deletion strains, locus YOR069W, strain VPS5, stronger effect = lower value 0.0493 | S. cerevisiae deletion strains, locus YOR070C, strain gyp1, stronger effect = lower value 0.064 | S. cerevisiae deletion strains, locus YOR080W, strain dia2, stronger effect = lower value 0.0707 | S. cerevisiae deletion strains, locus YOR083W, strain WHI5, stronger effect = lower value 0.0734 | S. cerevisiae deletion strains, locus YOR106W, strain vam3, stronger effect = lower value 0.0661 | S. cerevisiae deletion strains, locus YOR136W, strain idh2, stronger effect = lower value 0.0716 | S. cerevisiae deletion strains, locus YOR144C, strain elg1, stronger effect = lower value 0.0584 | S. cerevisiae deletion strains, locus YOR184W, strain ser1, stronger effect = lower value 0.0698 | S. cerevisiae deletion strains, locus YOR231W, strain MKK1, stronger effect = lower value 0.116 | S. cerevisiae deletion strains, locus YOR265W, strain rbl2, stronger effect = lower value 0.064 | S. cerevisiae deletion strains, locus YOR270C, strain vph1, stronger effect = lower value 0.0915 | S. cerevisiae deletion strains, locus YOR290C, strain snf2, stronger effect = lower value 0.0656 | S. cerevisiae deletion strains, locus YOR316C, strain cot1, stronger effect = lower value 0.0596 | S. cerevisiae deletion strains, locus YPL051W, strain arl3, stronger effect = lower value 0.0708 | S. cerevisiae deletion strains, locus YPL055C, strain LGE1, stronger effect = lower value 0.0796 | S. cerevisiae deletion strains, locus YPL078C, strain atp4, stronger effect = lower value 0.07 | S. cerevisiae deletion strains, locus YPL106C, strain sse1, stronger effect = lower value 0.109 | S. cerevisiae deletion strains, locus YPL240C, strain hsp82, stronger effect = lower value 0.0591 | S. cerevisiae deletion strains, locus YPL256C, strain CLN2, stronger effect = lower value 0.114 | S. cerevisiae deletion strains, locus YPR119W, strain clb2, stronger effect = lower value 0.0639 | S. cerevisiae deletion strains, locus YPR141C, strain kar3, stronger effect = lower value 0.0689 | S. cerevisiae deletion strains, locus YPR163C, strain tif3, stronger effect = lower value 0.0727 | S. cerevisiae deletion strains, locus YPR167C, strain met16, stronger effect = lower value 0.0637 | S. cerevisiae deletion strains, strain wtn01, stronger effect = lower value 0.0638 | S. cerevisiae strains, strain wild type, stronger effect = lower value 0.0514
